Measured values as given in PubChem BioAssay AID1508600 (Functional Genomics Laboratory (NCATS/FGL), 2020).
The whole screen tested about 53,000 sequences, of which about 3,700 (7%) were called active. The entries come from a sample that favours actives as a whole. Unmarked numbers belong to inactive results.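 Rule for the calls: active = gene knockdowns whose robust z-score for IL-1 alpha signal is at least 2 or at most -2, so actives lie on both sides; inactive = the rest.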

test: Components of the Cytosolic LPS Sensing Pathway: Gene Identification via Genome-wide siRNA Screen; details: RAW264.7 macrophages, IL-1a HTRF, actives lie on both sides, screened at 100 nM (by protocol), cells primed 5 h with Pam3CSK4 first;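 note: robust z of the log signal after scaling to non-targeting control siRNA wells of the plate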
In short: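 RAW264.7; siRNA 100 nM final, RNAiMAX, 48h 37 degrees C; Pam3CSK4 5 h; LipidA + TransIT-TKO 24 h; IL-1a HTRF; CellTiter-Glo viability; robust z vs negative-control median.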

| Sequence | z-score |
| --- | --- |
| GGAAGUGUGAACUUCAUCATT against Zdhhc6 | 2.78 (active) |
| GGUGAAAAGAGAUUUGAAUTT against Sp4 | 0.587 |
| GGUUAAAAUGUUGAUUGCUTT against Ndrg4 | -0.654 |
| GACAGUGCACGAUCUGAUUTT against Pfn3 | 0.274 |
| GGGAGGUGUCUUUACGUCUTT against Neto1 | -0.773 |
| GGAAGAAGUUGGAGAUGUUTT against Hsd17b11 | -0.629 |
| UGUGGUGAACCCAAUGCACTT against Klk1b22 | -3.28 (active) |
| CCCAUUGGAACUGCUGUAATT against Metrnl | 0.932 |
| GCUUCCUUCUUCUUGUCCATT against Vmn1r42 | -0.475 |
| GGUGAAUAGAACAUCAUCUTT against Lrrc29 | -1.76 |
| GGUUCCAUCUUCUCAGGACTT against Olfr395 | 1.01 |
| GGAAAUCACCAACUUGGCCTT against Pou3f3 | -0.0208 |
| GGAUCUCAGAUUUACUGUCTT against Dedd2 | 0.484 |
| GGACAACCACUUUAAGCUUTT against Tars2 | 1.04 |
| CCAACAAAUUCUGGUGGGATT against Ccdc84 | 0.578 |
| CUCUAGUGUUACACUUAUUTT against Tefm | 2.83 (active) |
| CCUAAGGUCAAGAUAUAGCTT against Cep55 | 0.121 |
| GGCUUCAGAUUUCGAUAUGTT against Nfkb2 | 1.02 |
| GGACAUGACUCUAAAAAAATT against Slc44a3 | 4.43 (active) |
| GGACCUCAUCUACAGAAUGTT against Tssk1 | 0.878 |
| GCUGUUUGAAGCUGAUACCTT against Fads3 | -0.0526 |
| GGACACAAGGUCGCCAUCUTT against Tcf7l1 | -0.502 |

| Sequence | z-score |
| --- | --- |
| GGAAAUAAACAAGUCCCACTT against Urm1 | 0.465 |
| GGCCUAGCAAUUCUUGAGCTT against Gm5087 | -0.18 |
| CCCUACCCAGUUUCAGUUGTT against Phf12 | 0.206 |
| GGCUUUCAGUUAUUUGACATT against Zfp709 | -0.636 |
| GGACUUUGUACAUUGUUUUTT against Actb | 2.2 (active) |
| GCCACAACAACUUGAGCAGTT against Amigo1 | 2.36 (active) |
| GGAUUGCAUCUUCCUCGAATT against Olfr816 | -2.27 (active) |
| GGGCAAUAAGAUGUACGUUTT against Eomes | 3.24 (active) |
| GGAAGUGCUCUGCUGUACATT against Eml6 | 0.655 |
| GGAUCAGUAGCAUUAACAATT against Tcf7l2 | 0.414 |
| GGAUAUUGAUGUUUCAAGUTT against Neo1 | -0.241 |
| GCUCUGCUAACUUACAUCUTT against Mtmr11 | 1.75 |
| GGAUCUCUCUUUCCUCCUCTT against Gli1 | 0.0792 |
| GGUGGAACUCGUCAAUAGCTT against Vat1 | 0.269 |
| GCACCUUUGAGUGCAACAUTT against Rnf185 | -2.37 (active) |
| GGCACUCAACACCUGUAUATT against Olfr640 | -1.34 |
| GGUUUGAGAGUGGUAAUCUTT against Agbl3 | 2.17 (active) |
| GUGCAGAUAUCUUUAGCAATT against Olfr159 | -0.958 |
| GGCAAAUUCUGGAUCUGCUTT against Marf1 | -0.267 |
| GCAGCUUAGUGAUUUGAAATT against Tex21 | -1.24 |
| GCCUAUCUACGACCUCAUCTT against Kel | -0.768 |
| CCUACUGGAGUCUCCUCUUTT against Tmem116 | 0.36 |

| Sequence | z-score |
| --- | --- |
| CCCUGUUAUUAUCUUGAUUTT against Arv1 | -1.16 |
| GGACAAGAAAAAGUCCAGATT against Dhx38 | -1.17 |
| GGUCAUCGGGAGGUUUGAATT against Nfkbil1 | -0.0141 |
| GGCUCUUGGAUAUUUCCGATT against Nop9 | 0.342 |
| GCCUCUGAGUUGCAUGAGUTT against Ppp2r5b | -0.736 |
| CCCUCUAUCAGUUACCCUGTT against Mcpt2 | 0.686 |
| GUUCUCAAGUAUCCCAGGCTT against 1110006O24Rik | -0.661 |
| GCGAGAGCUAAAGUAAAAUTT against Egln1 | -0.671 |
| GGCUGUGAUCUCCUGGCUUTT against Rnft2 | -1.46 |
| GCCAAUUUGACUUGUAAGUTT against Slc22a3 | 1.4 |
| GCCUCCUACUGGUUCCAAATT against Commd7 | 2.05 (active) |
| GGACUUAUCAAGCUGGUUUTT against Rps25 | -1.48 |
| GGUUUGGUGUCAGGUGACATT against Olfr1181 | -2.05 (active) |
| CGUACCAUGUAAAUUCUAUTT against Impa1 | 0.843 |
| UAUUCUAUCCGAACACCUUTT against Gm4884 | 2.19 (active) |
| GCACUUUGGCAUAUUUUCATT against Slc6a15 | -0.391 |
| GGAAUUGAGGUGAUGGAUATT against Sfxn4 | -0.144 |
| CCUCAAUUAUACCAAGAUUTT against Mapre3 | -1.28 |
| CCUCCACAUUUAUUUGCUATT against Mbtd1 | 1.23 |
| GGUACAAUGUUCAUACCAATT against Rab9b | 0.528 |
| GGAUCUUCUCUGCCUAUAUTT against Arpc1b | -1.42 |
| GGCCAUCCGCAUUUUUUCCTT against Mex3b | -0.34 |

| Sequence | z-score |
| --- | --- |
| CCUUAAAAACUCGAGUAAATT against Gla | 0.384 |
| GGGCAAAUCCUUUAGUUUGTT against Siae | -0.62 |
| GGUCACCAUCAUCAUCAAUTT against Carmil1 | 0.484 |
| GGUUCUCCAAGGAAAGAGGTT against 2310002L09Rik | 2.8 (active) |
| GGAACAUUGGUGUUACAGCTT against Atp5j | 2.29 (active) |
| GGACAGUAUAGUGGAGAUCTT against Fgf22 | 1.66 |
| GGUCAAGGAGUUCAUUCUGTT against Matn2 | -1.33 |
| GGCCGACUUGAUCAAUAACTT against Hsp90aa1 | -0.164 |
| GGCUUUUAGUACUGAUAGUTT against Neu3 | 2.6 (active) |
| CCUGAUUAUUCUGAGAAAUTT against Adsl | 1 |
| GGUUUUUGAUAAUUGCCAUTT against Gcsh | -1.98 |
| GCUUGUAUGAGAUUACCUATT against Ttc1 | 1.19 |
| GGAACACUGGAAAAAUGUUTT against Ldhc | 0.176 |
| GGAGCUCAUAGACCAGCUUTT against Necab3 | 0.371 |
| GGCUCACCUGAUACACUUUTT against Ramp2 | 0.707 |
| GGCGAAAAGACCAGUUAUGTT against Man2c1 | 2.31 (active) |
| GCCAACAAGCAUUCCAUUGTT against Mrap | -0.991 |
| GGAGCUAAGUGAUUUUAGATT against Mtf1 | 0.403 |
| CCCAUGGGCAGAUGAAAGCTT against Olfr1441 | -0.482 |
| GGAUCUCCUGCUUGAACUGTT against Adam33 | 2.79 (active) |
| GGAGAUUAGUUACUUCCAGTT against Slc1a7 | 3.5 (active) |
| GGAAUCAGCAAACUCAACCTT against Rnase11 | -0.748 |

| Sequence | z-score |
| --- | --- |
| CCUUCAUUCUCAUUGGCAUTT against Olfr591 | -0.163 |
| GGACACCAAAGUGAAUACATT against Cdhr5 | 0.122 |
| GGAUUCUGAAAUCAGUGCUTT against Capn8 | 1.52 |
| GCACUCUCUACUCUAUUAATT against Ackr2 | 2.68 (active) |
| GGCAUUUUUCUUAGUGAUCTT against Olfr1277 | -2.04 (active) |
| GCACAACGACCUUUCCAGGTT against Chst12 | -0.561 |
| GGAUGCUUGUGGACCUGUGTT against Olfr1123 | 1.14 |
| GUCACAGUACCCAAAAUGUTT against Olfr979 | -2.42 (active) |
| GUGAAGGCCCAUGGCAAGATT against Hbb-b1 | -0.235 |
| GGAAGUAGAGAUCUCCUUATT against Btn1a1 | 0.96 |
| GGAUUCAGAAGGCCUCAGUTT against Olfr399 | 0.132 |
| CCGAAGCAUGAAGAAUCUATT against Tubd1 | 0.544 |
| CGGUAUCACGGUUAUCCUUTT against Olfr215 | 0.932 |
| GCUAACAAGCUAGCAUUUATT against Ltv1 | -1.17 |
| GCCUUGAUAAUUUUGUAAGTT against Gimap9 | 0.533 |
| GGCAGUAAAUAGUAAGAAATT against Ccr9 | -0.716 |
| GCAGCACAGUACUAUCUCGTT against Ttc4 | -0.339 |
| GGACUUCUUGGACCUACUUTT against F5 | -1.55 |
| GCUAUUAAUAUCCUGGUCCTT against Slc7a2 | -0.543 |
| GCCAUUCUAGAACCUGUAGTT against Zwint | -1.65 |
